What all share (assay): DAPPL (digital affinity profiling via proximity ligation, sequencing); 10 mM Tris-HCl pH 7.5, 50 mM NaCl, 1 mM DTT, 4% glycerol, room temperature, 30 min; GST-TFs on glutathione beads, 16-mer random dsDNA library, 0.1% formaldehyde crosslink after washing; high values mean tight binding
The target of one assay is T1, FLI1 (Homo sapiens, UniProt Q01543 1-452).
T1 sequence: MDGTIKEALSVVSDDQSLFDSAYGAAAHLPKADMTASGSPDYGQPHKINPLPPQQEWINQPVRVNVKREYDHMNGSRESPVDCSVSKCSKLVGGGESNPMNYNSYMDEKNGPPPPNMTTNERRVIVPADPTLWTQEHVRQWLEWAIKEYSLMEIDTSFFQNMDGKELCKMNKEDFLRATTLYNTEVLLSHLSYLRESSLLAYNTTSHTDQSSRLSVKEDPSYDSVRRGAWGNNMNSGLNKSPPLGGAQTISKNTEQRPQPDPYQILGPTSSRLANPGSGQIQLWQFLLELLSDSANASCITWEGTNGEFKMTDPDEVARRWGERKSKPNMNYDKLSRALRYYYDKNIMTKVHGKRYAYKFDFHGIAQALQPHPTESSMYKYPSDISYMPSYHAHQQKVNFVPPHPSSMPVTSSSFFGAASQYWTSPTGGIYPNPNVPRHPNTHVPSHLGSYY
As to conditions: protein: recombinant; tags: N-terminal GST; dsDNA, one strand shown. An outline of the steps: (§1)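 Pools of DNA-barcoded human transcription factors, expressed in yeast as GST fusions on glutathione beads and combined with a tag-only sample, were incubated with 200 nmole of a 16-mer random double-stranded DNA library. Incubation took 30 min at room temperature in Tris/NaCl/DTT/glycerol buffer and was followed by washing, 0.1% formaldehyde crosslinking, proximity ligation (BsaI/T4 ligase, 1 h, 37 °C), PCR amplification and sequencing on an Illumina NextSeq500. Binding signal is the ratio of a hexamer's read frequency for a factor to its frequency for the tag-only sample.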

In a further assay the target is T2, ELK1 (Homo sapiens, UniProt P19419 1-428).
T2 sequence: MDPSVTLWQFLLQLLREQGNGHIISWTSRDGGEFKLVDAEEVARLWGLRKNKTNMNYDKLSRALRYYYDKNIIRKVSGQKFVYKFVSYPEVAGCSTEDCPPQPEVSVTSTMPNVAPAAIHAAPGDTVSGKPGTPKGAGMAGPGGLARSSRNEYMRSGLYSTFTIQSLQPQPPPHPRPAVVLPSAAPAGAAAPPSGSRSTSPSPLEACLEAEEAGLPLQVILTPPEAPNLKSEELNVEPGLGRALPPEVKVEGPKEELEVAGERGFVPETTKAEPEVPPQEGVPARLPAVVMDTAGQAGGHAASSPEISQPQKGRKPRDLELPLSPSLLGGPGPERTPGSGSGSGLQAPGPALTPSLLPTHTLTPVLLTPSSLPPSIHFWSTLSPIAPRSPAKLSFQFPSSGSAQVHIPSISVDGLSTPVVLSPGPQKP
The following applies: protein: recombinant; tags: N-terminal GST; dsDNA, one strand shown. An outline of the steps:
as §1

The target in the next assay is T3, GABPA (Homo sapiens, UniProt Q06546 1-454).
T3 sequence: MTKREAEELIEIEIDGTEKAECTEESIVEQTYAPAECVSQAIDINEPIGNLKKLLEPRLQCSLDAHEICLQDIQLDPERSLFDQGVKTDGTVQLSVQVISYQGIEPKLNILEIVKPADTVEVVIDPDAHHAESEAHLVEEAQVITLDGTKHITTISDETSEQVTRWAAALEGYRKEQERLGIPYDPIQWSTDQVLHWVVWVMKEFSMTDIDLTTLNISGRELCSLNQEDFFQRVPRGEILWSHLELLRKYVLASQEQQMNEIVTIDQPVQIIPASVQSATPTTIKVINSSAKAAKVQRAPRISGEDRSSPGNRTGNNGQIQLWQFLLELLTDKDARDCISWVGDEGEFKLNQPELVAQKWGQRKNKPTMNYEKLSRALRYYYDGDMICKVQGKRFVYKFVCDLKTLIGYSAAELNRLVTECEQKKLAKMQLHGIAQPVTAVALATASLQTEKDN
The following applies: protein: recombinant; tags: N-terminal GST; dsDNA, one strand shown. Put shortly:
as §1

For the next assay, the target named is T4, ERG (Homo sapiens, UniProt P11308 1-479).
T4 sequence: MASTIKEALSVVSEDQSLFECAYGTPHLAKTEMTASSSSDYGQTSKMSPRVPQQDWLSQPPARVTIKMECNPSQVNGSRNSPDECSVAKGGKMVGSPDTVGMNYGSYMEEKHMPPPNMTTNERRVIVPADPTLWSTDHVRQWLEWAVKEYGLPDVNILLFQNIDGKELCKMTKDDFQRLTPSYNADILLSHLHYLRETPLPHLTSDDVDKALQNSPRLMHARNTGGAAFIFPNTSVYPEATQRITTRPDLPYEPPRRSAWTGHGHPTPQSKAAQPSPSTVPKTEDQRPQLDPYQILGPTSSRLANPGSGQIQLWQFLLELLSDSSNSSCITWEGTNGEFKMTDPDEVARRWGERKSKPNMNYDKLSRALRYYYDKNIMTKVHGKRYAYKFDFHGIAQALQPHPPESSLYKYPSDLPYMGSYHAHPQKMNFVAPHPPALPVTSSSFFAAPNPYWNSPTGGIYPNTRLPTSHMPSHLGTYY
The following applies: protein: recombinant; tags: N-terminal GST; dsDNA, one strand shown. Put shortly: as §1

Another assay addresses ELF1 (Homo sapiens, UniProt P32519 1-619). As to conditions: protein: recombinant; tags: N-terminal GST; dsDNA, one strand shown. An outline of the steps:
as §1

The target of another assay is T5, EHF (Homo sapiens, UniProt Q9NZC4 1-300).
T5 sequence: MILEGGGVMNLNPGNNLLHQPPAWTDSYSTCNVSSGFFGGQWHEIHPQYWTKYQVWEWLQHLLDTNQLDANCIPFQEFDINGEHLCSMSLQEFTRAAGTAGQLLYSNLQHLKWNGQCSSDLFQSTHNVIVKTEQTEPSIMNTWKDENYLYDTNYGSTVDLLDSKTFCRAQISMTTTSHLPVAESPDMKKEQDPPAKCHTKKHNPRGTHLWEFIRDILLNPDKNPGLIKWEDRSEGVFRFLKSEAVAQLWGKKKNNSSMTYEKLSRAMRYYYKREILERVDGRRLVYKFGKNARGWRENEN
As to conditions: protein: recombinant; tags: N-terminal GST; dsDNA, one strand shown. Put shortly:
as §1

In another assay the target is SPI1 (Homo sapiens, UniProt P17947 1-270). As to conditions: protein: recombinant; tags: N-terminal GST; dsDNA, one strand shown. Put shortly: as §1
The next assay has as its target SPIB (Homo sapiens, UniProt Q01892 1-262). As to conditions: protein: recombinant; tags: N-terminal GST; dsDNA, one strand shown. An outline of the steps: as §1
In the next assay the target is T6, ELK3 (Homo sapiens, UniProt P41970 1-407).
T6 sequence: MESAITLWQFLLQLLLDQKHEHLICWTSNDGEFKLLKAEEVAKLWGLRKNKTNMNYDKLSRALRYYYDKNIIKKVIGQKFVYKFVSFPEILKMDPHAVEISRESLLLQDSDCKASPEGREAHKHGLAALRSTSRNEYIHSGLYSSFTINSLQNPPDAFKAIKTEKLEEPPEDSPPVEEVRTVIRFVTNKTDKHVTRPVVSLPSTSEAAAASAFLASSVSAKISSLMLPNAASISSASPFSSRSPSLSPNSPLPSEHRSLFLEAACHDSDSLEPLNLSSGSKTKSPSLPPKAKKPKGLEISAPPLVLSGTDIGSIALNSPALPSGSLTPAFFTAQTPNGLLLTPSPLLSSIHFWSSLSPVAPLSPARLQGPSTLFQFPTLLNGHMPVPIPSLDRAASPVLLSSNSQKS
As to conditions: protein: recombinant; tags: N-terminal GST; dsDNA, one strand shown. Put shortly: as §1

The target in another assay is T7, FEV (Homo sapiens, UniProt Q99581 1-238).
T7 sequence: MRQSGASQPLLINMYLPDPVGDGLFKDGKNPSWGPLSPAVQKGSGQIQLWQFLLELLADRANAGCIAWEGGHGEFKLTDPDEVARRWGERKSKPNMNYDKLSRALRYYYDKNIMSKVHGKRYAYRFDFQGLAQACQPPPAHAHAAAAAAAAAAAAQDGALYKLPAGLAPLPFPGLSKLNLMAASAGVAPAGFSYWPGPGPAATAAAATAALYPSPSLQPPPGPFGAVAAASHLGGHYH
As to conditions: protein: recombinant; tags: N-terminal GST; dsDNA, one strand shown. An outline of the steps:
as §1

The next assay concerns the target ETV5 (Homo sapiens, UniProt P41161 1-510). The following applies: protein: recombinant; tags: N-terminal GST; dsDNA, one strand shown. An outline of the steps: as §1
In another assay the target is HSF1 (Homo sapiens, UniProt Q00613 1-529). As to conditions: protein: recombinant; tags: N-terminal GST; chain copies: 3; dsDNA, one strand shown. Put shortly:
as §1

The target of the next assay is T8, SPIC (Homo sapiens, UniProt Q8N5J4 1-248).
T8 sequence: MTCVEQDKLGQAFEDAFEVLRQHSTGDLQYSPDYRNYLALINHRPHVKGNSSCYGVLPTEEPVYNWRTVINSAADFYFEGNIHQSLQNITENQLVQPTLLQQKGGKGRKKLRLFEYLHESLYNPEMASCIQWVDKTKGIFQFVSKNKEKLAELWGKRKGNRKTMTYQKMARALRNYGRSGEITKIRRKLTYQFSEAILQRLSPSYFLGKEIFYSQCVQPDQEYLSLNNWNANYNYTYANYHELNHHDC
As to conditions: protein: recombinant; tags: N-terminal GST; dsDNA, one strand shown. Put shortly:
as §1

A further assay concerns the target ELF4 (Homo sapiens, UniProt Q99607 1-663). As to conditions: protein: recombinant; tags: N-terminal GST; dsDNA, one strand shown. Put shortly: as §1
In a further assay the target is T9, ELK4 (Homo sapiens, UniProt P28324-2 1-405).
T9 sequence: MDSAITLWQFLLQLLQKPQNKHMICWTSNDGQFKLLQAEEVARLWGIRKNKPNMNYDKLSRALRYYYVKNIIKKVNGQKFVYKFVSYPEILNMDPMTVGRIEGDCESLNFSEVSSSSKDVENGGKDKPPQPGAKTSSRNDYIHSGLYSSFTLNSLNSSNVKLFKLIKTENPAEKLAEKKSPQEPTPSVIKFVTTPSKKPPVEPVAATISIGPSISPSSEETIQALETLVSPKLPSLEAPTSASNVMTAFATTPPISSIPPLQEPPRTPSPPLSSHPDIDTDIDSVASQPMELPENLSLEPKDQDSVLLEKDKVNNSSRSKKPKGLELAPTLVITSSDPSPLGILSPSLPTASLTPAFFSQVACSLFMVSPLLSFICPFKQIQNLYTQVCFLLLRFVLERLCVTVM
As to conditions: protein: recombinant; tags: N-terminal GST; dsDNA, one strand shown. An outline of the steps:
as §1

Another assay concerns the target T10, ETV2 (Homo sapiens, UniProt O00321 1-342).
T10 sequence: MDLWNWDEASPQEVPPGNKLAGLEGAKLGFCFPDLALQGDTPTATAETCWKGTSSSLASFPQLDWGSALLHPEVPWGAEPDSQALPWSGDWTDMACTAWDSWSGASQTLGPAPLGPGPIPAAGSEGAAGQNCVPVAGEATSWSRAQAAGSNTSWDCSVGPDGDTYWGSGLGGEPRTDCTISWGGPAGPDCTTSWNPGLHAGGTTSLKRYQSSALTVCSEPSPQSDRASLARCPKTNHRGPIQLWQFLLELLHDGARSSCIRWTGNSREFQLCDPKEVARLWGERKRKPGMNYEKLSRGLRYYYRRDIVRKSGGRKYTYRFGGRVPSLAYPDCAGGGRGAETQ
As to conditions: protein: recombinant; tags: N-terminal GST; dsDNA, one strand shown. An outline of the steps: as §1

Another assay has as its target T11, ELF3 (Homo sapiens, UniProt P78545 1-371).
T11 sequence: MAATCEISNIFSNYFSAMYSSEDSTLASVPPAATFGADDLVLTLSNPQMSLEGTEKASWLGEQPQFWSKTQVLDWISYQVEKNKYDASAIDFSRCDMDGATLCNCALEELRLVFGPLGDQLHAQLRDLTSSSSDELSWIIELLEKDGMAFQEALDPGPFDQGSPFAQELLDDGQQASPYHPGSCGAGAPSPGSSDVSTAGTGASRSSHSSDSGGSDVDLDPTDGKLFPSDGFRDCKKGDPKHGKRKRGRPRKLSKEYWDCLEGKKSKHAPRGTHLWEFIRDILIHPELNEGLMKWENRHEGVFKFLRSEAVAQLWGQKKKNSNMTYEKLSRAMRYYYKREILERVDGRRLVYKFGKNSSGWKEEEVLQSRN
The following applies: protein: recombinant; tags: N-terminal GST; dsDNA, one strand shown. An outline of the steps:
as §1

For another assay, the target named is ETV1 (Homo sapiens, UniProt P50549 1-477). As to conditions: protein: recombinant; tags: N-terminal GST; dsDNA, one strand shown. Put shortly: as §1
ETV1, sequence (P50549 whole entry): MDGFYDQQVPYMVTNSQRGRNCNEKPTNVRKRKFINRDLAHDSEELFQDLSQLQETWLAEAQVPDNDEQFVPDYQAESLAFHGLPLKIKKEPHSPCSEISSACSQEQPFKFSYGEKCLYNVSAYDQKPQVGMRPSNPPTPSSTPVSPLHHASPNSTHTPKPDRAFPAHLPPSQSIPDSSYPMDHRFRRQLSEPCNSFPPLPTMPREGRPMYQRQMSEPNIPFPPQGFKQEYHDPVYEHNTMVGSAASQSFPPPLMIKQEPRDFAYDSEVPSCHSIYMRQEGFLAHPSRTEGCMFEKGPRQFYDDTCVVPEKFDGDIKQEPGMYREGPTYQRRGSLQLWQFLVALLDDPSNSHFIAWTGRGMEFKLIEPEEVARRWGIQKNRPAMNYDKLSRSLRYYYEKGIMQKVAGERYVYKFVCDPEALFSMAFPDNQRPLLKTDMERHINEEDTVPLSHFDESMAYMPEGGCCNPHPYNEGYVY

HSF1, sequence (Q00613 whole entry): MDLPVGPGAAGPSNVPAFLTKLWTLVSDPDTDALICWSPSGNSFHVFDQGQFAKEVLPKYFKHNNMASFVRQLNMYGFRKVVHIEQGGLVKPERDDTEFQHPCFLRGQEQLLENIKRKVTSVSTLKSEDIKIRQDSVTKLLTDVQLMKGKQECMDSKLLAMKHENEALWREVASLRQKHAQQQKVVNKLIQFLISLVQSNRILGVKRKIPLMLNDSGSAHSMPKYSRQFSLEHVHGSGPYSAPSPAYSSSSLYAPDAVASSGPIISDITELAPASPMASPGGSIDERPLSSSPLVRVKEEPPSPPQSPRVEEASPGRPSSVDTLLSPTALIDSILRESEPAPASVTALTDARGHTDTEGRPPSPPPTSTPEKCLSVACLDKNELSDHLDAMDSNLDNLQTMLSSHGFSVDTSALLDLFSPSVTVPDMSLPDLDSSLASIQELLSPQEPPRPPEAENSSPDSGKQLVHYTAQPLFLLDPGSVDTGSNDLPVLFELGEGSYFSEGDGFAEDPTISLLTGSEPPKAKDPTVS
SPIB, sequence (Q01892 whole entry): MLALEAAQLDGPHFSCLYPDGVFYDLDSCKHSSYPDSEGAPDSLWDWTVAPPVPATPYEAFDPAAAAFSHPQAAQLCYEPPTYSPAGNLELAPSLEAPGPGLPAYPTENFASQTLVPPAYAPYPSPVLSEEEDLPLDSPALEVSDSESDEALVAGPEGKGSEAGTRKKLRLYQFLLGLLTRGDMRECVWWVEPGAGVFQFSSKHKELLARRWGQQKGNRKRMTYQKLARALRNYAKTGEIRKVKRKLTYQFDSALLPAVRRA
ELF1, sequence (P32519 whole entry): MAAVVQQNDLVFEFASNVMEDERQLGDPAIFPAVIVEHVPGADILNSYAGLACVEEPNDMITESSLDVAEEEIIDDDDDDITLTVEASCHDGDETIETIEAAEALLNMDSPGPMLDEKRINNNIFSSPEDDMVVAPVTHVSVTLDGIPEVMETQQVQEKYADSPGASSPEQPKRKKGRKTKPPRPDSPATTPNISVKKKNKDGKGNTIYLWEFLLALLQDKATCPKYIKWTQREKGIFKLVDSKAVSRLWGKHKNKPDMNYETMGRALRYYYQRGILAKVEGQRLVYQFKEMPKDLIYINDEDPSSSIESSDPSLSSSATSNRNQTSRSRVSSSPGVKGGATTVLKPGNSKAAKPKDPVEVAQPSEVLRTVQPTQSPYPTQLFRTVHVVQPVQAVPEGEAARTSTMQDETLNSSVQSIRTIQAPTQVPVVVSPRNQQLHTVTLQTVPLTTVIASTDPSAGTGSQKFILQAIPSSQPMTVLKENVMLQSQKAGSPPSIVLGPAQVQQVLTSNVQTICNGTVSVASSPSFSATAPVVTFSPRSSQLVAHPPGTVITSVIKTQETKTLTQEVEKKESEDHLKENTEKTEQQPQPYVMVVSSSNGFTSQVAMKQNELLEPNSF
ELF4, sequence (Q99607 whole entry): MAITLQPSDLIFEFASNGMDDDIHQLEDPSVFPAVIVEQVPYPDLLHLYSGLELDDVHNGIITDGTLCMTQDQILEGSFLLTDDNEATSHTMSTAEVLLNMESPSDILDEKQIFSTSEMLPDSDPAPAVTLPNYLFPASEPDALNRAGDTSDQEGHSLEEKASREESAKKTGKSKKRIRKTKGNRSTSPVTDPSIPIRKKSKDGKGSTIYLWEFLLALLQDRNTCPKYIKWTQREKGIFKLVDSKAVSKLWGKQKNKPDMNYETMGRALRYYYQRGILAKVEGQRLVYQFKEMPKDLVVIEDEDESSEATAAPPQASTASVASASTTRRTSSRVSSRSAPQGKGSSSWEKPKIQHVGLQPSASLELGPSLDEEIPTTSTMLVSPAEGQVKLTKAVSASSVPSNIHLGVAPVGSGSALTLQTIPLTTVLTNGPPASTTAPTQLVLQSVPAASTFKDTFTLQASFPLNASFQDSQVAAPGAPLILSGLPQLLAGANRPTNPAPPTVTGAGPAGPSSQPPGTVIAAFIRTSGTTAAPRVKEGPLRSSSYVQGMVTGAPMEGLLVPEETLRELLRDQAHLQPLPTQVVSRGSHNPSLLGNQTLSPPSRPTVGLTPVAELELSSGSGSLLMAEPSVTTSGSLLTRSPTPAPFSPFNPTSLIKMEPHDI
ETV5, sequence (P41161 whole entry): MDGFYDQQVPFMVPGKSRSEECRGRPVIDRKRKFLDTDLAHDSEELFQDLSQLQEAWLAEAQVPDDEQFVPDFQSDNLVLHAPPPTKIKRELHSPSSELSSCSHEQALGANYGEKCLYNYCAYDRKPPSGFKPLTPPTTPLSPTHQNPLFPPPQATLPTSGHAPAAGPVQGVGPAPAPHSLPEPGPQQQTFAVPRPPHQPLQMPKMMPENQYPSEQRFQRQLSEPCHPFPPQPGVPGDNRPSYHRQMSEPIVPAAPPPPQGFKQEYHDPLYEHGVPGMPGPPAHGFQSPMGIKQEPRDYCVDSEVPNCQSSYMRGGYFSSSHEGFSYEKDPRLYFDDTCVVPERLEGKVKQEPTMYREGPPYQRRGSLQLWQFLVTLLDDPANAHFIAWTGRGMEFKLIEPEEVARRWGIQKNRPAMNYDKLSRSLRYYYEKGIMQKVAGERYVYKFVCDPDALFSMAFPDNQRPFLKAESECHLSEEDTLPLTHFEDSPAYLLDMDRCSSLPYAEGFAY

For the sequence TGCGTA, the binding signal was 1.15 fold enrichment (6-mer frequency, TF over GST control) with FLI1; 1.15 fold enrichment (6-mer frequency, TF over GST control) with ELK1; 1.06 fold enrichment (6-mer frequency, TF over GST control) with GABPA; 1.05 fold enrichment (6-mer frequency, TF over GST control) with ERG; 1.1 fold enrichment (6-mer frequency, TF over GST control) with ELF1; 1.06 fold enrichment (6-mer frequency, TF over GST control) in the assay with EHF. Moreover, the binding signal in the assay with SPI1 is 1.17 fold enrichment (6-mer frequency, TF over GST control); with SPIB, 1.22 fold enrichment (6-mer frequency, TF over GST control); with ELK3, 1.09 fold enrichment (6-mer frequency, TF over GST control); with FEV it was 1.06 fold enrichment (6-mer frequency, TF over GST control); with ETV5, 1.12 fold enrichment (6-mer frequency, TF over GST control); with HSF1 it was 1.06 fold enrichment (6-mer frequency, TF over GST control). Also, the binding signal with SPIC is 1.11 fold enrichment (6-mer frequency, TF over GST control); with ELF4, 1.08 fold enrichment (6-mer frequency, TF over GST control); with ELK4, 1.27 fold enrichment (6-mer frequency, TF over GST control); with ETV2, 1.21 fold enrichment (6-mer frequency, TF over GST control); with ELF3, 1.01 fold enrichment (6-mer frequency, TF over GST control); with ETV1, 1.24 fold enrichment (6-mer frequency, TF over GST control).

Source of the values: paper PMC7862700, “An all-to-all approach to the identification of sequence-specific readers for epigenetic DNA modifications on cytosine”.
